Assay outcomes from PubChem.
Rows were chosen to be rich in hits. Some 31% of all compounds tested hit in one or more screens of this group.
CYP2C19 inh: blockers of cytochrome P450 2C19 activity – biochemical, luminescence, ADME assay, primary screen. P33261. CYP2C19 Supersomes, luciferin-H EGE luminescence, 30 min. inhibition, % at 5 µM. 21% of 96,000 active. AID 778, 2007;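 active means CYP2C19 inhibition above a set limit at 5 µM in the primary screen, cut at about 50% in these data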;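 further: plate controls were negative control wells for no effect and 2.5 mM tranylcypromine positive control for full effect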
CYP2C19 act: human CYP2C19 activators, primary screen, biochemical, luminescence. AID 1025, 2008. activation factor at 5 µM. recombinant CYP2C19, luciferin-H EGE luminescence; hits give high values; 0 = fully inhibited enzyme, 1 = untreated enzyme. 96,000 tested, under 10 active. Cytochrome P450 2C19 (Homo sapiens), P33261;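 active means activation factor of at least 2 at 5 µM in the primary screen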;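 further: 0 = wells with 2.5 mM tranylcypromine and 1 = vehicle-only wells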
CYP2C9 act: human CYP2C9 activators, primary screen, biochemical, luminescence. activation factor at 5 µM. Cytochrome P450 2C9 (Homo sapiens), P11712. 1.4% of 96,000 active. recombinant CYP2C9, luciferin-H conversion; hits give high values; factor 1 = untreated enzyme, 0 = blocked;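 active means activation factor of 2 or more for CYP2C9 at a 5 µM dose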;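 further: 0 = sulfaphenazole-blocked wells and 1 = vehicle-only wells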
PLAP activator: PLAP enzyme activators, biochemical, luminescence, HTS; Alkaline phosphatase, placental type (Homo sapiens), P05187; purified PLAP enzyme, luminescent substrate read-out; hits give high values; activation fold at 20 µM; 1.2% of 96,000 active; AID 696, 2007; in the data active means activation fold above about 2
Target sequence (P05187 whole entry, looked up): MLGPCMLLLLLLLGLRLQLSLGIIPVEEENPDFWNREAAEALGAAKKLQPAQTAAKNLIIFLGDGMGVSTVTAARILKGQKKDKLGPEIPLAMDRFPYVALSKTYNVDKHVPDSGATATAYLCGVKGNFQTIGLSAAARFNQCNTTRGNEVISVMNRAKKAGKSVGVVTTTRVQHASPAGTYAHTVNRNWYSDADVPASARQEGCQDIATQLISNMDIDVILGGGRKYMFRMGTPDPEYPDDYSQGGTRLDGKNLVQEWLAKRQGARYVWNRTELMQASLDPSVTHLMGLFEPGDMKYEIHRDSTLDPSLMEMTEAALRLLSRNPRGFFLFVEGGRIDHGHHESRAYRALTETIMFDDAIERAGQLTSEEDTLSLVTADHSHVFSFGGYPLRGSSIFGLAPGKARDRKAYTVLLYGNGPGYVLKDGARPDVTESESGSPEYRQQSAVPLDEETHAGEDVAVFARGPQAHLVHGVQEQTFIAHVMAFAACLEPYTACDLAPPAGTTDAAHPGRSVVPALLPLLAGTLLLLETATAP
CYP2C9 inh: blockers of cytochrome P450 2C9 activity – biochemical, luminescence, ADME assay, primary screen; P11712; inhibition, % at 5 µM; AID 777, 2007; CYP2C9 Supersomes, luciferin-H conversion; 20% of 96,000 active;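 active means blocking of liver enzyme CYP2C9 beyond about 50% at 5 µM, limit read from the data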
Starred values were filed as active, the others as inactive.

SMILES	CYP2C19 inh	CYP2C19 act	CYP2C9 act	PLAP activator	CYP2C9 inh
CCc1nc2ccccc2c(C(=O)OCc2nnc(-c3ccccc3)o2)c1C	67.8*	0.3	0.4	1.2	60.8*
Cc1cc(=O)n2[nH]c(=O)c(N=Nc3ccccc3)c2[nH]1	-3.2	1	1.1	1.5	-9.5
CCOCCn1c(N2CCN(c3ccc(OC)cc3)CC2)nc2c1c(=O)[nH]c(=O)n2C	11.5	0.9	0.8	1.4	23.9
CCOc1ccc(C(=O)Nc2ccc3c(c2)OCO3)cc1OCC	-6.0	1.1	1.1	0.8	-14.7
CC(NC(=O)CCSc1nc(-c2ccco2)cc(C(F)(F)F)n1)c1ccccc1 (stereo unspecified)	53.0*	0.5	0.5	1.1	46.9
CC(=C1C(=O)c2ccccc2C1=O)N1CCC(C(N)=O)(N2CCCCC2)CC1	-1.9	1	1.1	1.1	-5.9
COc1ccc(CCNC(=O)C2CCN(S(C)(=O)=O)CC2)cc1	10.5	0.9	0.9	1.1	8.7
CCOc1ccc(CC2c3cc(OCC)c(OCC)cc3CCN2C(=O)c2cc(OC)c(OC)c(OC)c2)cc1OCC (stereo unspecified)	65.1*	0.3	0.4	1.6	59.5*
CCOC(=O)Cc1csc(NC(=O)c2ccc3c(c2)OCO3)n1	3.7	1	0.6	0.9	36.3
O=c1sc2ccccc2n1COc1ccc(Cl)cc1	99.7*	0	0.1	0.5	94.1*
O=C(NC1CCCCC1)C(c1ccc2ncccc2c1)N(Cc1cccs1)C(=O)c1cccs1 (stereo unspecified)	60.0*	0.4	0.4	1.6	59.3*
CCc1nnc(NC(=O)c2cc(S(=O)(=O)N(CC)CC)ccc2Cl)s1	-4.3	1	0.6	1.2	36.7
Cc1ccc(/C([O-])=C(/C(=S)NCc2ccco2)[n+]2ccccc2)cc1	24.2	0.8	0.7	1.2	25.3
Cc1cc(NCc2ccc(F)cc2Cl)n2nnnc2n1	6.7	0.9	0.8	0.6	17.3
CCN(CC)S(=O)(=O)c1ccc(S(=O)(=O)Nc2cc3c(cc2C(C)=O)OCO3)cc1	51.5*	0.5	0	1.1	97.3*
COC(=O)C1CCN(C(=O)CSc2nnc(-c3ccncc3)o2)CC1	15.3	0.8	1	1	-4.8
COc1ccc(CCNC(C)=O)cc1	-4.8	1	1.1	0.9	-10.9
C(=N\N1CCN(C2c3ccccc3-c3ccccc32)CC1)/c1cccnc1	83.7*	0.2	0.1	1.2	91.0*
CCCCn1nc2cc(C(=O)NCC34CC5CC(CC(C5)C3)C4)ccc2c1OC	25.9	0.7	0.8	1.1	21.2
O=C(CSc1nnnn1C1CCCCC1)NCc1ccccc1	62.4*	0.4	0.4	1	62.0*
CC1Cc2ccccc2N1C(=O)CCS(=O)(=O)c1cccc2nonc12 (stereo unspecified)	14.8	0.9	1.6	0.9	-64.1
COc1ccccc1-c1cc(C(F)(F)F)n2ncc(S(=O)(=O)c3ccccc3)c2n1	38.4	0.6	0	1.3	96.7*
Cc1cc(C)cc(CSc2nnc(C)c(=O)[nH]2)c1	15.8	0.8	0.1	0.9	85.6*
CCOC(=O)/C(=C\c1ccccc1)C(=O)c1cc(C(C)=O)c(Nc2ccccc2)s1	91.6*	0.1	0	1.4	98.2*
O=C(CCNS(=O)(=O)c1cccc2nsnc12)N1CCc2ccccc21	80.1*	0.2	0.6	0.9	43.6
SMILES	CYP2C19 inh	CYP2C19 act	CYP2C9 act	PLAP activator	CYP2C9 inh
Cc1ccc(-c2nnn(CC(=O)N3CCN(c4nc5ccccc5s4)CC3)n2)cc1	18.5	0.8	0.9	0.9	12.0
C=CCn1c(SCC(=O)c2cc(C)n(CCOC)c2C)nc2sc(C)c(C)c2c1=O	22.1	0.8	0.7	1.1	28.5
CCOC(=O)NC(=O)CSc1nc2ccc(OCC)cc2[nH]1	14.9	0.9	0.9	1.6	9.0
O=C1CN(C(=O)OCc2ccccc2)c2ccccc2N1	69.3*	0.3	0.6	1	42.9
CSc1cccc(NC(=O)C(C)Sc2ccc(C)cc2)c1 (stereo unspecified)	70.3*	0.3	0.3	0.7	67.2*
CC1CCCN(CC(=O)Nc2ccc(S(=O)(=O)N3CCCCCC3)cc2)C1 (stereo unspecified)	26.5	0.7	0.4	1.4	62.1*
CCc1sc(NS(C)(=O)=O)nc1-c1ccccc1	10.1	0.9	0.8	0.9	18.4
O=C(CCSc1nc(-c2ccco2)cc(C(F)(F)F)n1)N1CCN(c2ccccc2)CC1	81.2*	0.2	0.2	1.3	76.2*
